# Assay outcomes (PubChem BioAssay)
# In the library only some 3.5% were active in any assay of this set; here they are far more common.
# DNMT1 inh: blocks human DNA methyltransferase DNMT1 | P26358 | DNMT1 molecular beacon, Hinp1I cleavage, fluorescence | inhibition (reported as % activation of signal), % at 10 µM | hit rate 0.83% among 360,000 | AID 588458; in the data active = inhibition above about 50%
# Target sequence (P26358 504-1616 limits assumed): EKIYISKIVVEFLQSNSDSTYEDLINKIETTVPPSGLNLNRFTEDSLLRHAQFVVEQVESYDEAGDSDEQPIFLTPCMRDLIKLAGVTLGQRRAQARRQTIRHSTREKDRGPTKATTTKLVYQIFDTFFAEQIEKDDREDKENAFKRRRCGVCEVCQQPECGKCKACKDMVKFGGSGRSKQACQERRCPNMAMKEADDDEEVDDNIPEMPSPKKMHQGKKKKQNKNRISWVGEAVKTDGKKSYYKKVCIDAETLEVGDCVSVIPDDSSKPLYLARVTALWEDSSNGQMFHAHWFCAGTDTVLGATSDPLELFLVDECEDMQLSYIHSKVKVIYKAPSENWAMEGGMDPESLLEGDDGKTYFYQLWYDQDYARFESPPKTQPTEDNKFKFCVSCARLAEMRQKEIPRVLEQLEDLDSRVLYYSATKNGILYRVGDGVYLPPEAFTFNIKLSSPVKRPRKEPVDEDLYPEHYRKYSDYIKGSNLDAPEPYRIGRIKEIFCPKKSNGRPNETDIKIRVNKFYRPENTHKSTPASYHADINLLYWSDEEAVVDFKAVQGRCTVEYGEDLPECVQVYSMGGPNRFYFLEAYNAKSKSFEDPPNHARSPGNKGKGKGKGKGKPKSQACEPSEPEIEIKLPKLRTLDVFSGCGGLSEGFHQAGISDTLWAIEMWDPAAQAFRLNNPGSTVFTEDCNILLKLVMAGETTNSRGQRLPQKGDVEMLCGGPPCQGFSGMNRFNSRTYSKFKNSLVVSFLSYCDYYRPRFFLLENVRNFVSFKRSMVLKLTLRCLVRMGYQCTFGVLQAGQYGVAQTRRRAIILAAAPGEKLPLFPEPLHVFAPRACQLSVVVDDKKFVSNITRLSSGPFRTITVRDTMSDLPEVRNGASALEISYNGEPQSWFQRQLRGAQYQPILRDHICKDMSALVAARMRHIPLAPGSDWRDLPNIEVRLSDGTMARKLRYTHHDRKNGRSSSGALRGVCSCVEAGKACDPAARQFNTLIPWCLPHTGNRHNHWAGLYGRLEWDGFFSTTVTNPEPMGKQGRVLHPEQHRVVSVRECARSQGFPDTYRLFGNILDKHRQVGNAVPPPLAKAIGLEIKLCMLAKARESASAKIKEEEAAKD
# MBD2 inh: MBD2-methylated oligo binding inhibition | TR-FRET, MBD2 binding to methylated oligonucleotide | inhibition, % at 4.4 µM | hit rate 0.31% among 370,000 | Q9UBB5; in the data active = inhibition above about 13%
# LEDGF integ inh: blocks HIV-1 LEDGF/p75-dependent DNA integration. hit rate 0.64% among 370,000. inhibition, % at 3.7 µM. TR-FRET IN-LEDGF/p75 DNA integration, Eu/Cy5;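 active = inhibition above the screen-wide mean plus 3 SD, cut at about 13% in these data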;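 note: signal is the Cy5 over europium emission ratio at 671 and 618 nm; 0% = plate median of compound wells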
# PG9 binder: small molecules binding HIV-1 gp120 antibody PG9; TR-FRET gp120-PG9 antibody binding; inhibition, % at 6.7 µM; hit rate 0.43% among 360,000; in the data active = inhibition above about 8.5%
# rCAG RNA binder: binds r(CAG) RNA repeats; r(CAG) RNA repeat, TO-PRO-1 dye displacement fluorescence; inhibition, % at 3 µM; hit rate 1.3% among 370,000;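 active = inhibition above the plate cutoff, the mean of all test compounds on that plate plus 3 SD, cut at about 35% in these data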;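 note: 0% = DMSO alone and 100% = 100 µM mitoxantrone as full dye displacement; higher means more dye released from RNA so lower well fluorescence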
# UHRF1 MBD2 ctr: UHRF1 methyl-DNA binding inhibition; UHRF1 binding to methylated oligo, TR-FRET; inhibition, % at 4.4 µM; hit rate 0.75% among 370,000; Q96T88;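 note: UHRF1 SRA domain binding a hemimethylated CpG hairpin DNA probe; 0% = median of test compound wells and 100% = reference inhibitor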
# DNMT1 interf DR: beacon fluorescence artifact, dose response counter-screen | shares compounds with DNMT1 inh | molecular beacon fluorescence, spectral interference counter-screen | IC50, µM | 200 tested, under 10 active; call rule not given here
# DNMT1 confirm: DNMT1 inhibition confirmation, single concentration. inhibition, % at 10 µM. DNMT1 molecular beacon HinP1I cleavage, fluorescence. hit rate 8% among 2,300. shares compounds with DNMT1 inh. AID 602385;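 active = average inhibition of at least 30% in the single-concentration confirmation test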
# Beacon interf: beacon fluorescence artifact counter-screen; activation (fluorescence interference), % at 10 µM; hit rate 1% among 2,300; shares compounds with DNMT1 inh; DNMT1 molecular beacon spectral interference counterscreen, fluorescence 485/520;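 active = activation of at least 30% at 10 µM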;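 note: DNMT1 catalytic domain with a HinP1I cleavage step and a FAM/dabcyl DNA beacon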
# rCAG binder conf: r(CAG) RNA repeat binding, confirmation; hit rate 70% among 4,300; inhibition, % at 3 µM; TO-PRO-1 dye displacement fluorescence; shares compounds with rCAG RNA binder;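 active = inhibition above a per-plate cutoff, the mean inhibition of sample wells plus 3 SD, cut at about 35% in these data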;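 note: loss of TO-PRO-1 fluorescence as compound displaces dye from 1x1 AA loop RNA; 0% = DMSO only wells and 100% = 100 µM mitoxantrone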
# dCAG dye counter: disrupts DNA CAG TO-PRO-1 complex, flagging rCAG hits; inhibition, % at 3 µM; shares compounds with rCAG RNA binder; d(CAG) DNA oligo TO-PRO-1 dye displacement, fluorescence; hit rate 94% among 4,300;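 active = inhibition above its plate's cutoff, the mean test-well inhibition plus 3 SD, cut at about 4.8% in these data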;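 note: 0% = DNA dye mix with DMSO and 100% = 100 µM mitoxantrone; hits displace the dye from DNA and so lower well fluorescence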
# UHRF1 ctr MBD2: inhibits human UHRF1 binding to methylated oligonucleotide, MBD2 counter-screen. shares compounds with MBD2 inh. TR-FRET. inhibition, % at 4.4 µM. hit rate 25% among 1,000. AID 720530;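 note: UHRF1 SRA domain binding a labeled hemimethylated CpG hairpin DNA; 0% = vehicle only and 100% = reference inhibitor with vehicle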
# MBD2 confirm: confirmation of human MBD2-DBD methylated oligonucleotide binding inhibitors; shares compounds with MBD2 inh; TR-FRET MBD2-DBD binding to methylated oligonucleotide; inhibition, % at 4.4 µM; hit rate 26% among 1,000; AID 720531; in the data active = inhibition above about 14%
# IN multimer up: activates HIV-1 integrase multimerization in LEDGF counter-screen. shares compounds with LEDGF integ inh. TR-FRET HIV-1 integrase multimerization, biochemical. activation, % at 7.7 µM. hit rate 17% among 2,000. AID 1053131; in the data active = activation above about 8.9%
# TRFRET interf: optically interferes with TR-FRET readout in LEDGF counter-screen; inhibition, % at 7.7 µM; 2,000 tested, under 10 active; TR-FRET optical interference counterscreen, HIV-1 IN multimerization; shares compounds with LEDGF integ inh;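 active = inhibition above the mean over all tested compounds plus 3 SD, which no compound reached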;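 note: 0% = integrase with antibodies and DMSO and 100% = antibodies without integrase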
# LEDGF integ conf: LEDGF/p75-dependent HIV-1 integration inhibition, confirmation; inhibition, % at 3.7 µM; TR-FRET LEDGF/p75-dependent HIV-1 integration, biochemical; hit rate 36% among 2,000; AID 1053136; shares compounds with LEDGF integ inh; in the data active = inhibition above about 14%
# Numbers without * were called inactive; . = no result given. Cut-off read from the data, not from the text of the source, unless noted: active = inhibition above about 21%; inactive = the rest.
SMILES,DNMT1 inh,MBD2 inh,LEDGF integ inh,PG9 binder,rCAG RNA binder,UHRF1 MBD2 ctr,DNMT1 confirm,Beacon interf,UHRF1 ctr MBD2,MBD2 confirm,IN multimer up,TRFRET interf,LEDGF integ conf,others
Cc1cccc(N=C2NC(=O)/C(=C/C=C/c3ccco3)S2)c1C,94*,17*,49*,-2,67*,48*,10,3,21*,9,9.7*,-35,63*,rCAG binder conf=64*;dCAG dye counter=31*
O=C(N/N=C/c1ccccc1Cl)c1[nH]c2ccc(Br)cc2c1-c1ccccc1,-12,6,-2,-1,2,4,.,.,.,.,.,.,.,
Cc1csc(NC(=O)c2cc(-c3ccco3)nc3ccccc23)n1,96*,5,26*,-2,44*,14,12,-2,.,.,11*,-56,48*,rCAG binder conf=46*;dCAG dye counter=20*
CCCc1c(C)[nH]c2ccc(C(=O)O)cc2c1=S,93*,25*,12,3,45*,77*,15,1,38*,23*,.,.,.,
O=C(Nc1ccccc1F)N1CCc2ccccc2C1,-1,2,4,-1,0,-1,.,.,.,.,.,.,.,
Cc1ccc(S(=O)(=O)N2CCC(C(=O)N3CCc4ccccc43)CC2)cc1C,0,2,1,-3,1,3,.,.,.,.,.,.,.,
O=C(NCCc1ccccc1)c1coc(=O)c(Br)c1,2,2,-2,0,-4,1,.,.,.,.,.,.,.,
CC1(OC(=O)CCc2ccccc2)C(=O)C=C2C=C3CCCN3C=C2C1=O (stereo unspecified),77*,-3,20*,0,19,7,2,0,.,.,1,-3,23*,
CCN(CC)CCNc1nc2cc(OC)c(OC)cc2c2nc(-c3ccccc3)nn12,67*,31*,-4,0,3,38*,26,-4,34*,25*,.,.,.,DNMT1 interf DR=>99
Cc1ccc(-c2nc3c(c(=O)[nH]c(=O)n3Cc3ccccc3)n2C)o1,70*,16*,23*,1,24,30*,4,0,16,9,9,-44,34*,
Cn1cccc1CC(=O)N/N=C/C=C/c1ccco1,96*,23*,48*,-1,24,53*,5,1,26*,24*,.,.,.,
COc1ccc(NC(=O)CN(C)C(=O)C(C)N2C(=O)c3ccccc3C2=O)cc1 (stereo unspecified),0,8,-2,2,-3,5,.,.,.,.,.,.,.,
Cc1cccc(-c2n[nH]c(=S)n2/N=C/C=C/c2ccco2)c1,66*,11,29*,2,43*,26*,2,4,.,.,2,-12,8,rCAG binder conf=26;dCAG dye counter=13*
NS(=O)(=O)c1ccc(CCNC(=O)CCS(=O)(=O)c2ccc(Br)cc2)cc1,87*,17*,0,-2,0,29*,4,3,44*,30*,.,.,.,
Cc1nnc(NC(=O)c2cc(-c3ccco3)nc3ccccc23)s1,96*,6,16*,2,37*,26*,18,1,.,.,3,-17,29*,rCAG binder conf=18;dCAG dye counter=8.7*
COCC(=O)N(C)[C@H]1C[C@H]2c3[nH]c4c(-c5ccc6c(c5)OCO6)cccc4c3CCN2C(=O)[C@H]1[C@H](C)O,.,-3,2,.,6,-1,.,.,.,.,.,.,.,
CC(N=Cc1cccc(O)c1O)c1ccccc1 (stereo unspecified),0,.,.,.,.,.,.,.,.,.,.,.,.,
CCN(CC)CCOc1ccc2c(c1)C(=NO)c1cc(OCCN(CC)CC)ccc1-2,61*,41*,-2,0,4,54*,34*,-3,62*,47*,.,.,.,DNMT1 interf DR=>99
COc1cccc(CNc2ccc(S(=O)(=O)Nc3nccs3)cc2)c1O,-1,-1,2,-2,19,3,.,.,.,.,.,.,.,
COc1cccc(CNC(=O)[C@@H]2CCCN2C(=O)[C@@H]2CCCN2S(=O)(=O)c2ccc(OC)c(C)c2)c1,.,1,0,-1,1,1,.,.,.,.,.,.,.,
CCN(CC(=O)NCc1cccs1)C(=O)c1ccc(OC)c(OC)c1,-5,-1,2,-1,-2,-1,.,.,.,.,.,.,.,
Cc1cc(C)cc(NC(=S)N2CC(C)OC(C)C2)c1 (stereo unspecified),4,1,2,-3,0,2,.,.,.,.,.,.,.,
O=C1OC(N2C(=O)CC[C@H]2C(=O)Nc2cccc(F)c2)c2ccccc21 (stereo partly specified),0,-1,-1,2,3,2,.,.,.,.,.,.,.,
COc1ccc(CN2C(=O)CCCC2(C)c2nc3ccccc3[nH]2)cc1 (stereo unspecified),.,0,1,-1,3,-1,.,.,.,.,.,.,.,
O=C(O)Cc1ccc(-c2ccccc2-c2ccccc2)cc1,1,-2,4,0,14,3,.,.,.,.,.,.,.,
O=C(O)c1ccc(NS(=O)(=O)c2ccc3c(c2)C2C=CCC2C(c2ccccc2F)N3)cc1 (stereo unspecified),62*,4,43*,-1,88*,13,29,1,.,.,17*,-61,33*,DNMT1 interf DR=>99;rCAG binder conf=61*;dCAG dye counter=27*
CCOc1ccc(NC(=O)c2cccc(-n3cccc3)c2)cc1S(=O)(=O)N1CCOCC1,102*,31*,6,0,31,54*,81*,-3,77*,68*,.,.,.,DNMT1 interf DR=>99
O=C(N/N=C/c1ccc(F)cc1)c1cc(-c2ccco2)nc2ccccc12,105*,19*,15*,-1,45*,28*,48*,-1,52*,36*,24*,-118,48*,DNMT1 interf DR=>99;rCAG binder conf=47*;dCAG dye counter=30*
